# Assay results taken from PubChem BioAssay (Tox21).
# Results filed as inconclusive are left out. Calls of active or inactive are those of the source. The call rests on the fitted dose curve; in most records, active means well fitted curve in the direction sought with a large enough effect in the repeat runs; inconclusive means weak or mixed curves; inactive means no such curve, though single readings can be large; an effect the other way counts as inactive or inconclusive.
# Test: A CellTox Green Cytotoxicity Assay to monitor cytotoxicity in HepG2 cells - 16 hour (AID 1224876); further: nearly all actives have a fitted effect of over 45% in size; further: potency means the concentration at half of the fitted maximal effect
# Conditions: CellTox Green fluorescence; series mostly up to 76.8 µM; cytotoxicity increase: at the top concentration
# In short: (§1)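 Cytotoxicity was tracked as dead-cell DNA fluorescence in HepG2 cells treated with test compounds at 37 C; each time-point value comes from one kinetic series spanning 0, 8, 16, 24, 32 and 40 h.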
# On the % scale 0 is the no-effect control and ±100 the full control effect.
SMILES,cytotoxicity increase,Potency
CCCCCCCC[Si](OCC)(OCC)OCC,1.85% (inactive),
CCC(C)(CCC(C)C)C(=O)[O-].CCC(C)(CCC(C)C)C(=O)[O-].[Zn+2] (stereo not given),-0.0311% (inactive),
O=C(COCCOCCOCC(=O)Nc1c(I)cc(I)c(C(=O)O)c1I)Nc1c(I)cc(I)c(C(=O)O)c1I,-5.31% [at 35.3 µM] (inactive),
CN=C(NC#N)NCCSCc1csc(N=C(N)N)n1,-14.7% [at 35.3 µM] (inactive),
CCC(C)N (stereo not given),-13.4% (inactive),
CCOc1ccc(NC(=O)OC(C)C)cc1OCC,16.6% (inactive),
CCCC(C)CC (stereo not given),1.86% (inactive),
Cc1ncc([N+](=O)[O-])n1CC(O)CCl (stereo not given),-1.04% [at 35.3 µM] (inactive),
Cc1nc2ccccc2c(=O)o1,-0.77% (inactive),
O=C1c2ccccc2-c2ccccc21,4.66% (inactive),
C/C=C(\C)C(=O)OCC/C=C\CC,-7.38% (inactive),
CN(C1CCCCC1)S(=O)(=O)c1ccccc1N,-10.9% (inactive),
Cc1ccc2c(c1)c1c3n2CCNC3CCC1 (stereo not given),15.1% [at 35.3 µM] (inactive),
Cc1ccc(S(=O)(=O)NC(=O)NC2CCCCCCC2)cc1,-0.477% [at 35.3 µM] (inactive),
NCCc1ccn[nH]1,-7.24% [at 35.3 µM] (inactive),
CCCCC(CC)CNC(=O)CC(C)OC(=O)CCC(=O)O (stereo not given),,23.9 µM (active)
COCC(=O)Nc1c(I)c(C(=O)NCC(O)CO)c(I)c(C(=O)N(C)CC(O)CO)c1I (stereo not given),3.99% [at 35.3 µM] (inactive),
CC(=O)OCCCc1ccccc1,3.48% (inactive),
O=S1(=O)CCCC1,-5.55% (inactive),

SMILES,cytotoxicity increase,Potency
CCCOC(=O)CCCCC(=O)OCCC,-0.67% (inactive),
CC(CC(=O)O)CC(C)(C)C (stereo not given),-2.68% (inactive),
CC(C)(C)NCCO,7.55% (inactive),
c1ccc(CNc2ncnc3nc[nH]c23)cc1,-5.84% (inactive),
O=C(O)C(=O)Nc1cccc(-c2nn[nH]n2)c1,-9.36% [at 35.3 µM] (inactive),
CC(=O)OC(C)c1ccccc1 (stereo not given),-11.9% (inactive),
CCOC(=O)C(=O)c1csc(NC=O)n1,-12.8% [at 35.3 µM] (inactive),
O=P(O)(O)OCC(O)CO (stereo not given),-13% [at 35.3 µM] (inactive),
CCCCCCCCCCCCCCCC(=O)NCCO,,8.49 µM (active)
CC(C)(CO)[C@@H](O)C(=O)NCCCO,-5.84% [at 35.3 µM] (inactive),
COc1cccc2sc(N)nc12,-3.84% (inactive),
OC[C@@H](O)[C@H](O)[C@@H](O)[C@@H](O)CO,14.1% (inactive),
CCCCCCCCCCCCCCCCCCN(C)C,-3.72% [at 35.3 µM] (inactive),
NS(=O)(=O)c1ccccc1OC(F)(F)F,-4.45% (inactive),
Nc1cc(Cl)cc(S(=O)(=O)O)c1O,-3.11% (inactive),
O=C(CN1CCN(Cc2ccc3c(c2)OCO3)CC1)N1c2ccccc2Sc2ccccc21,12% [at 35.3 µM] (inactive),
C=CC(C)(O)CC/C=C(\C)CC (stereo not given),1.86% (inactive),
CCOC(=O)CC(CC(=O)OCC)(OC(C)=O)C(=O)OCC,1.9% (inactive),

# Test: qHTS RealTime-Glo MT Cell Viability Assay in HepG2 cells - 32 hour (AID 1224877); further: nearly all actives have a fitted effect of over 55% in size
# Conditions: RealTime-Glo luminescence; series mostly up to 76.8 µM; activity change, negative = cytotoxic: at the top concentration
# In short: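 Cells + NanoLuc/prosubstrate dispensed (600 cells/well) → 5 h at 37 C/5% CO2 → compounds in DMSO transferred → 40 h incubation at 37 C, luminescence read at 0, 8, 16, 24, 32, 40 h.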
row,SMILES,"activity change, negative = cytotoxic"
1,CCCCCCCC[Si](OCC)(OCC)OCC,-6.67% (inactive)
2,CCC(C)(CCC(C)C)C(=O)[O-].CCC(C)(CCC(C)C)C(=O)[O-].[Zn+2] (stereo not given),0.272% (inactive)
3,O=C(COCCOCCOCC(=O)Nc1c(I)cc(I)c(C(=O)O)c1I)Nc1c(I)cc(I)c(C(=O)O)c1I,-0.122% [at 35.3 µM] (inactive)
4,CN=C(NC#N)NCCSCc1csc(N=C(N)N)n1,0.323% [at 35.3 µM] (inactive)
5,CCC(C)N (stereo not given),2.58% (inactive)
6,CCOc1ccc(NC(=O)OC(C)C)cc1OCC,-4.09% (inactive)
7,CCCC(C)CC (stereo not given),5.26% (inactive)
8,Cc1ncc([N+](=O)[O-])n1CC(O)CCl (stereo not given),2.16% [at 35.3 µM] (inactive)
9,Cc1nc2ccccc2c(=O)o1,-1.14% (inactive)
10,O=C1c2ccccc2-c2ccccc21,14.7% (inactive)
11,C/C=C(\C)C(=O)OCC/C=C\CC,-0.525% (inactive)
12,CN(C1CCCCC1)S(=O)(=O)c1ccccc1N,-3.9% (inactive)
13,Cc1ccc2c(c1)c1c3n2CCNC3CCC1 (stereo not given),-2.12% [at 35.3 µM] (inactive)
14,Cc1ccc(S(=O)(=O)NC(=O)NC2CCCCCCC2)cc1,10.4% [at 35.3 µM] (inactive)
15,NCCc1ccn[nH]1,0.176% [at 35.3 µM] (inactive)
16,CCCCC(CC)CNC(=O)CC(C)OC(=O)CCC(=O)O (stereo not given),-0.347% [at 35.3 µM] (inactive)
17,COCC(=O)Nc1c(I)c(C(=O)NCC(O)CO)c(I)c(C(=O)N(C)CC(O)CO)c1I (stereo not given),2.76% [at 35.3 µM] (inactive)
18,CC(=O)OCCCc1ccccc1,1.88% (inactive)
19,O=S1(=O)CCCC1,0.676% (inactive)

row,SMILES,"activity change, negative = cytotoxic"
1,CCCOC(=O)CCCCC(=O)OCCC,3.73% (inactive)
2,CC(CC(=O)O)CC(C)(C)C (stereo not given),-0.0203% (inactive)
3,CC(C)(C)NCCO,1.09% (inactive)
4,c1ccc(CNc2ncnc3nc[nH]c23)cc1,-1.32% (inactive)
5,O=C(O)C(=O)Nc1cccc(-c2nn[nH]n2)c1,-0.286% [at 35.3 µM] (inactive)
6,CC(=O)OC(C)c1ccccc1 (stereo not given),2.46% (inactive)
7,CCOC(=O)C(=O)c1csc(NC=O)n1,2.81% [at 35.3 µM] (inactive)
8,O=P(O)(O)OCC(O)CO (stereo not given),2.76% [at 35.3 µM] (inactive)
9,CCCCCCCCCCCCCCCC(=O)NCCO,4.46% [at 35.3 µM] (inactive)
10,CC(C)(CO)[C@@H](O)C(=O)NCCCO,0.697% [at 35.3 µM] (inactive)
11,COc1cccc2sc(N)nc12,-0.578% (inactive)
12,OC[C@@H](O)[C@H](O)[C@@H](O)[C@@H](O)CO,1.41% (inactive)
13,CCCCCCCCCCCCCCCCCCN(C)C,-2% [at 35.3 µM] (inactive)
14,NS(=O)(=O)c1ccccc1OC(F)(F)F,0.699% (inactive)
15,Nc1cc(Cl)cc(S(=O)(=O)O)c1O,13.7% (inactive)
16,O=C(CN1CCN(Cc2ccc3c(c2)OCO3)CC1)N1c2ccccc2Sc2ccccc21,-6.35% [at 35.3 µM] (inactive)
17,C=CC(C)(O)CC/C=C(\C)CC (stereo not given),2.31% (inactive)
18,CCOC(=O)CC(CC(=O)OCC)(OC(C)=O)C(=O)OCC,1.3% (inactive)

# Test: A CellTox Green Cytotoxicity Assay to monitor cytotoxicity in HepG2 cells - 24 hour (AID 1224878); further: nearly all actives have a fitted effect of over 45% in size; further: potency means the concentration at half of the fitted maximal effect
# Conditions: CellTox Green fluorescence; series mostly up to 76.8 µM; cytotoxicity: at the top concentration
# In short: as §1
SMILES,cytotoxicity,Potency
CCCCCCCC[Si](OCC)(OCC)OCC,-2.95% (inactive),
O=C(COCCOCCOCC(=O)Nc1c(I)cc(I)c(C(=O)O)c1I)Nc1c(I)cc(I)c(C(=O)O)c1I,-5.53% [at 35.3 µM] (inactive),
CN=C(NC#N)NCCSCc1csc(N=C(N)N)n1,-17.8% [at 35.3 µM] (inactive),
CCOc1ccc(NC(=O)OC(C)C)cc1OCC,15.4% (inactive),
CCCC(C)CC (stereo not given),0.383% (inactive),
Cc1ncc([N+](=O)[O-])n1CC(O)CCl (stereo not given),-4.05% [at 35.3 µM] (inactive),
Cc1nc2ccccc2c(=O)o1,-3.46% (inactive),
O=C1c2ccccc2-c2ccccc21,3.29% (inactive),
CN(C1CCCCC1)S(=O)(=O)c1ccccc1N,-9.41% (inactive),
Cc1ccc2c(c1)c1c3n2CCNC3CCC1 (stereo not given),22.1% [at 35.3 µM] (inactive),
Cc1ccc(S(=O)(=O)NC(=O)NC2CCCCCCC2)cc1,2.13% [at 35.3 µM] (inactive),
CCCCC(CC)CNC(=O)CC(C)OC(=O)CCC(=O)O (stereo not given),,26.8 µM (active)
COCC(=O)Nc1c(I)c(C(=O)NCC(O)CO)c(I)c(C(=O)N(C)CC(O)CO)c1I (stereo not given),4.06% [at 35.3 µM] (inactive),
CC(=O)OCCCc1ccccc1,1.26% (inactive),
CC(CC(=O)O)CC(C)(C)C (stereo not given),-1.68% (inactive),
CC(C)(C)NCCO,9.61% (inactive),
O=C(O)C(=O)Nc1cccc(-c2nn[nH]n2)c1,-8.39% [at 35.3 µM] (inactive),
CC(=O)OC(C)c1ccccc1 (stereo not given),-13.9% (inactive),
CCCCCCCCCCCCCCCC(=O)NCCO,,8.49 µM (active)
CC(C)(CO)[C@@H](O)C(=O)NCCCO,-7.65% [at 35.3 µM] (inactive),
OC[C@@H](O)[C@H](O)[C@@H](O)[C@@H](O)CO,21.1% (inactive),
CCCCCCCCCCCCCCCCCCN(C)C,-5.8% [at 35.3 µM] (inactive),
NS(=O)(=O)c1ccccc1OC(F)(F)F,-7.92% (inactive),
Nc1cc(Cl)cc(S(=O)(=O)O)c1O,1.51% (inactive),
O=C(CN1CCN(Cc2ccc3c(c2)OCO3)CC1)N1c2ccccc2Sc2ccccc21,18.9% [at 35.3 µM] (inactive),
C=CC(C)(O)CC/C=C(\C)CC (stereo not given),-1.1% (inactive),
